Data reported in PubChem BioAssay AID720631 (The Scripps Research Institute Molecular Screening Center, 2013).
The other results are listed elsewhere or left out. Activity calls are given as the source filed them.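 The calls were made as follows: active = inhibition above the mean of compounds lying within the control limits plus 3 SD (cut at about 16% in these data); inactive = the rest.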

Target: Fibrinogen beta chain (Homo sapiens) (UniProt P02675)
Experiment: inhibitors of Tn6 peptide binding to fibrin DD(E), confirmation, biochemical, fluorescence polarization, human fibrin, Tn6 probe (AID 720631);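 also: 0% = plate median of compound wells and 100% = inhibitor peptide control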
Conditions: FP displacement of TRITC-Tn6 peptide from DD(E); at 8.3 µM; hits give high values

Fibrinogen beta chain (Homo sapiens), sequence (P02675 whole entry, looked up): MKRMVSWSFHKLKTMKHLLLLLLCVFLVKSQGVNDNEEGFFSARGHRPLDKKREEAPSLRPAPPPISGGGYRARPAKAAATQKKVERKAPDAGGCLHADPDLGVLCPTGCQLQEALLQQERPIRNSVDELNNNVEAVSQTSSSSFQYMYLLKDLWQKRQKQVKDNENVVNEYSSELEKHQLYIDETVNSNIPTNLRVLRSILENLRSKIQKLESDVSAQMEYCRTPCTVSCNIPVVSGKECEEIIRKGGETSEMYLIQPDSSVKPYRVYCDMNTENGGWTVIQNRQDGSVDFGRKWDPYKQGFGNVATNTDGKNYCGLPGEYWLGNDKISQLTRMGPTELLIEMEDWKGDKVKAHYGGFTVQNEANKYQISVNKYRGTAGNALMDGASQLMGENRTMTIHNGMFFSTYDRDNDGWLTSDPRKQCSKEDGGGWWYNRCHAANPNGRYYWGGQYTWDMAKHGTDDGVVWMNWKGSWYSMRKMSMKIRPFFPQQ

Row | Compound | inhibition
1 | Cc1cc(N2CCNC[C@@H]2C)ccc1N1CC[C@H](O)C1 | 2.65% (inactive)
2 | COc1ccc2c(c1O)-c1cccc3c1[C@@H](C2)N(C)CC3 | -8.1% (inactive)
